High-throughput results from PubChem BioAssay.
Compounds with a hit are over-represented: about 1.4% of the library has one in this group of screens.
MBD2 inh: inhibitors of MBD2 binding to methylated DNA, primary screen, biochemical, TR-FRET, DNA-binding domain, human; inhibition, % at 4.4 µM; Methyl-CpG-binding domain protein 2 (Homo sapiens), Q9UBB5; MBD2 binding to methylated oligonucleotide; actives 0.31% (n = 370,000); in the data active means inhibition above about 13%
Target sequence (Q9UBB5 whole entry, looked up, the tested form may be a part): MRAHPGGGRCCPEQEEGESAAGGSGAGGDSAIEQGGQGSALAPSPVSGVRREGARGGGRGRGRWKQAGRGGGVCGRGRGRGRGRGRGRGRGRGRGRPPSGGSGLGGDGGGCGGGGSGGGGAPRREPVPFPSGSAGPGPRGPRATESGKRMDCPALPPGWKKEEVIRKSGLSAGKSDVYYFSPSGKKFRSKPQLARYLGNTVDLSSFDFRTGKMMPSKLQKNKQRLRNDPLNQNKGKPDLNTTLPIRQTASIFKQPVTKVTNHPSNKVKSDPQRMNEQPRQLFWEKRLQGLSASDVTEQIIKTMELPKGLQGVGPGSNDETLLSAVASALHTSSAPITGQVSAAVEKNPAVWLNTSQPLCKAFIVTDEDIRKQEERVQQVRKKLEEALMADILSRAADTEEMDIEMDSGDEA
LEDGF integ inh: blockers of LEDGF/p75-dependent integrase strand transfer – biochemical, TR-FRET, high throughput, primary screen; HIV-1 integrase (with human LEDGF/p75); TR-FRET IN-LEDGF/p75 DNA integration, Eu/Cy5; inhibition, % at 3.7 µM; actives 0.64% (n = 370,000);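 active means inhibition above the screen-wide mean plus 3 SD, cut at about 13% in these data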;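 further: signal is the Cy5 over europium emission ratio at 671 and 618 nm; 0% = plate median of compound wells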
UHRF1 binding: UHRF1 methylated DNA binding inhibitors, primary screen, counter-screen for MBD2 inhibitor project, biochemical, TR-FRET, human UHRF1, single concentration; E3 ubiquitin-protein ligase UHRF1 (Homo sapiens), Q96T88; UHRF1 binding to methylated oligo; inhibition, % at 4.4 µM; actives 0.75% (n = 370,000); AID 687016, 2013;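 further: UHRF1 SRA domain binding a hemimethylated CpG hairpin DNA probe; 0% = median of test compound wells and 100% = reference inhibitor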
Casp6 inh: human caspase-6 inhibitors, primary screen, biochemical, VEID-R110 fluorescence, single point, set 2; P55212; purified caspase-6, Z-VEID-R110 cleavage fluorescence; inhibition, % at 12.5 µM; actives 0.53% (n = 350,000); AID 686996, 2013;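 active means mean inhibition across replicates at least about 35%, with every replicate also reaching that limit, limit read from the data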;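 further: 0% = median of neutral control wells and 100% = no fluorescence left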
UHRF1 ctr MBD2: UHRF1 methylated DNA binding inhibitors, counter-screen for MBD2 inhibitor project, biochemical, TR-FRET, human UHRF1 | actives 25% (n = 1,000) | UHRF1 binding to methylated oligonucleotide | shares compounds with MBD2 inh | inhibition, % at 4.4 µM;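 further: UHRF1 SRA domain binding a labeled hemimethylated CpG hairpin DNA; 0% = vehicle only and 100% = reference inhibitor with vehicle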
MBD2 confirm: inhibitors of MBD2 binding to methylated DNA, confirmation, biochemical, TR-FRET, DNA-binding domain, human | shares compounds with MBD2 inh | TR-FRET MBD2-DBD binding to methylated oligonucleotide | inhibition, % at 4.4 µM | actives 26% (n = 1,000); in the data active means inhibition above about 14%
* marks the source's active call; other numbers are inactive results. Unless noted, no stated cut-off is given here; in the data, active means inhibition above about 21%; inactive means the rest.

CCNC(=O)C[C@@H]1CC[C@@H]2[C@H](COc3ccc(NC(=O)C4CCCCC4)cc3C(=O)N2C)O1 was read as Casp6 inh -3.
Screening C[C@H](CO)N1C[C@H](C)[C@H](CN(C)Cc2ccc(Cl)c(Cl)c2)OCc2cn(nn2)CCCC1=O returned Casp6 inh -2.
Screening N#Cc1ccc(CSc2nnc(NC(=O)C3CCCO3)s2)cc1 (configuration not stated) returned MBD2 inh 17*, LEDGF integ inh 3, UHRF1 binding 24*, UHRF1 ctr MBD2 7 and MBD2 confirm 2.
For CC(C)C[C@H]1CN(CCCC[C@H]2CNC(=O)C(=O)N2CCc2ccc(O)cc2)C(=O)C(=O)N1Cc1ccccc1 the results were MBD2 inh 13*, LEDGF integ inh 10, UHRF1 binding 25*, Casp6 inh 0, UHRF1 ctr MBD2 7 and MBD2 confirm 3.
CC(C)NC(=O)N1CCCCN2[C@@H](CO)[C@H](c3ccc(C#Cc4ccccc4)cc3)[C@@H]2C1 was read as Casp6 inh 3.
COc1ccc(NC(=O)N(C)C[C@@H]2OCc3cn(nn3)CCCC(=O)N([C@H](C)CO)C[C@H]2C)cc1 was read as MBD2 inh 17*, LEDGF integ inh -1, UHRF1 binding 6, Casp6 inh -3, UHRF1 ctr MBD2 9 and MBD2 confirm 4.
`CN(C)CCNC(=O)c1cccc2[nH]c(-c3ccncc3)nc12` gave MBD2 inh 13*, LEDGF integ inh -1, UHRF1 binding 11, Casp6 inh -5, UHRF1 ctr MBD2 16 and MBD2 confirm 20*.
Cc1cc(NC(=O)Cc2cccs2)no1 was read as MBD2 inh 16*, LEDGF integ inh 5, UHRF1 binding 29*, UHRF1 ctr MBD2 25* and MBD2 confirm 19*.
For Cc1ccc(S(=O)(=O)NC(=O)Nc2cccc(S(=O)(=O)N(C)C)c2)cc1 the results were MBD2 inh 56*, LEDGF integ inh -1, UHRF1 binding 2, Casp6 inh -1, UHRF1 ctr MBD2 6 and MBD2 confirm 2.
`CC(=O)Nc1cc(-c2ccc(N3CCN(C)CC3)cc2)cn2c(-c3ccccc3)cnc12` gave MBD2 inh -1, LEDGF integ inh 1, UHRF1 binding -4 and Casp6 inh -41.
For O=C(COC(=O)c1cc2c(s1)CCC2)Nc1ccc(F)cc1 the results were MBD2 inh 15*, LEDGF integ inh 8, UHRF1 binding 28*, Casp6 inh 14, UHRF1 ctr MBD2 32* and MBD2 confirm 19*.
Screening CC(C)(C)C1CCc2onc(C(=O)NCc3ccc(F)cc3)c2C1 (configuration not stated) returned MBD2 inh 17*, LEDGF integ inh 1, UHRF1 binding 17, UHRF1 ctr MBD2 2 and MBD2 confirm 2.
`COCC(C)n1c(C)cc(C(=O)CN2c3cccc4cccc(c34)S2(=O)=O)c1C` (configuration not stated) gave MBD2 inh -1, LEDGF integ inh 4, UHRF1 binding 3 and Casp6 inh 5.
For O=C(CSc1ccccc1)N1CCc2ccccc21 the results were MBD2 inh 14*, LEDGF integ inh 4, UHRF1 binding 22*, UHRF1 ctr MBD2 2 and MBD2 confirm 2.
For CCN1[C@@H]2c3ccc(C4=CCCCC4)c(=O)n3C[C@H]1[C@H](CO)[C@H]2C(=O)NCCc1ccncc1 the results were Casp6 inh -1.
Screening O=C(Cc1nnc(NC(=O)c2ccccc2)s1)N/N=C/c1cccc(O)c1 returned MBD2 inh -4, LEDGF integ inh 2, UHRF1 binding -4 and Casp6 inh 6.
`Cc1ccc(Cc2c(-c3ccccc3)nc3cc(C)ccn23)cc1` gave MBD2 inh 17*, LEDGF integ inh -4, UHRF1 binding 27*, Casp6 inh -2, UHRF1 ctr MBD2 13 and MBD2 confirm 6.
For COc1ccc(CN(C)C[C@H]2Oc3ccc(NC(=O)CCN4CCOCC4)cc3C(=O)N([C@H](C)CO)C[C@@H]2C)cc1 the results were Casp6 inh 1.
`COC(=O)[C@H](C(C)C)N(Cc1cn(CC2CCCCC2)nn1)S(=O)(=O)c1ccc(F)cc1Br` gave MBD2 inh 17*, LEDGF integ inh 4, UHRF1 binding 19, UHRF1 ctr MBD2 7 and MBD2 confirm 7.
For COc1ccc(-c2ccc([C@H]3[C@H](CO)N4C(=O)CN(Cc5ccc(F)cc5)C[C@@H]34)cc2)cc1 the results were Casp6 inh -1.
Screening Cc1ccc(-c2n[nH]c(=S)n2Cc2ccccc2)cc1 returned MBD2 inh 4, LEDGF integ inh -2 and UHRF1 binding 2.
`O=C(Cc1cccs1)N/N=C/C=C\c1ccco1` gave MBD2 inh 10, LEDGF integ inh 7, UHRF1 binding 0 and Casp6 inh 34.
Screening CCOC(=O)c1[nH]c2ccc(OC)cc2c1NC(=O)c1ccc(OC)c(OC)c1 returned MBD2 inh 15*, LEDGF integ inh 1, UHRF1 binding 2, UHRF1 ctr MBD2 6 and MBD2 confirm 2.
Screening CCCc1nc2ccc(C)cn2c1Cc1ccsc1 returned MBD2 inh 16*, LEDGF integ inh -2, UHRF1 binding 22*, Casp6 inh 2, UHRF1 ctr MBD2 10 and MBD2 confirm 7.
`C[C@H]1CN([C@@H](C)CO)C(=O)c2cccc(NS(=O)(=O)c3ccc(F)cc3)c2O[C@@H]1CN(C)S(=O)(=O)c1cn(C)cn1` gave Casp6 inh 1.
For C=CCN(CC=C)Cc1c(O)ccc2c1oc(=O)c1ccccc12 the results were MBD2 inh 13*, LEDGF integ inh 0, UHRF1 binding 16, UHRF1 ctr MBD2 -1 and MBD2 confirm 12.
For Cc1cc(C)c2c(=N)c3ccccc3n(CCCCCCCCn3c4ccccc4c(=N)c4c(C)cc(C)nc43)c2n1 the results were MBD2 inh 28*, LEDGF integ inh -2, UHRF1 binding 41* and Casp6 inh 18.
For CCCCCCCCCCCC(=O)NC(Cc1ccc(OC)c([N+](=O)[O-])c1)C(=O)O (configuration not stated) the results were MBD2 inh 7, LEDGF integ inh 0, UHRF1 binding 12 and Casp6 inh 3.
